Source: PubChem BioAssay (NCI)
This is part of a sample that, as a whole, favours compounds with a hit. Of some 83,000 tested, about 20% had one in any assay.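 Results are percent growth after 48 hours of single-concentration exposure. 100 means growth as in untreated cells, lower positive values show inhibition; negative values down to -100 show cell death.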 Unmarked numbers belong to inactive results. Calls of active or inactive are those of the source. Rule for the calls: active = growth percent below 10; inactive = the rest.

Experiments:
Assay in all cases: NCI-60 one-dose screen, 48 h (100 = growth as untreated, 0 = no growth, -100 = all killed)
SR leukemia = settings: 10 µM unless noted
RPMI-8226 leukemia = settings: 10 µM unless noted
OVCAR-8 ovarian = settings: 10 µM unless noted
OVCAR-5 ovarian = settings: 10 µM unless noted
OVCAR-4 ovarian = settings: 10 µM unless noted
SK-OV-3 ovarian = settings: 10 µM unless noted
IGROV1 ovarian = settings: 10 µM unless noted
OVCAR-3 ovarian = settings: 10 µM unless noted
NCI/ADR-RES ovarian = settings: 10 µM unless noted
T-47D breast = settings: 10 µM unless noted
BT-549 breast = settings: 10 µM unless noted
MDA-MB-435 melanoma = settings: 10 µM unless noted
SW-620 colon = settings: 10 µM unless noted
MCF7 breast = settings: 10 µM unless noted
HCT-116 colon = settings: 10 µM unless noted
HCC-2998 colon = settings: 10 µM
KM12 colon = settings: 10 µM unless noted

SMILES | growth (SR leukemia) | growth (RPMI-8226 leukemia) | growth (OVCAR-8 ovarian) | growth (OVCAR-5 ovarian) | growth (OVCAR-4 ovarian) | growth (SK-OV-3 ovarian) | growth (IGROV1 ovarian) | growth (OVCAR-3 ovarian) | growth (NCI/ADR-RES ovarian) | growth (T-47D breast) | growth (BT-549 breast) | growth (MDA-MB-435 melanoma) | growth (SW-620 colon) | growth (MCF7 breast) | growth (HCT-116 colon) | growth (HCC-2998 colon) | growth (KM12 colon)
NC1(c2ccc(-c3nc4ccn5c(=O)[nH]nc5c4cc3-c3ccccc3)cc2)CCC1 | -23.4% (active) | 24.7% | 51.9% | 60.5% | 63.2% | 3.19% (active) | 12.6% | 39.7% | 56.8% | -70.4% (active) | 17% | 27% | 55% | 12.2% | 23.3% | 33.6% | 26.9%
CC(C)CC(=O)Nc1n[nH]c2c1CN(C(=O)C1CCN(C)CC1)C2(C)C | 2.42% (active) | 3.37% (active) | 15.4% | 8.63% (active) | 33.5% | -1.71% (active) | 15.4% | 18.3% | 96.1% | -3% (active) | 33.7% | 12% | 9.91% (active) | 3.99% (active) | 2.94% (active) | 13.1% | 9.26% (active)
C/C(=C(/c1ccc(Cl)cc1)c1ccc(OCCN2CCCC2)cc1)c1ccccc1 | 7.27% (active) | 42.8% | 88.1% | 64.7% | 91.7% | 121% | 65.9% | 91.8% | 77.6% | 72.4% | 73.4% | 55.1% | 51.4% | 33.8% | 47.4% | 84.7% | 25.6%
CNC(=O)c1cccc2cc(Oc3ccnc4cc(OCC5(N)CC5)c(OC)cc34)ccc12 | 27.6% | 81.7% | 48.9% | 65.3% | 49.4% | 69.8% | 39.5% | 61.4% | 76% | 92.2% | 59.7% | 24.1% | 46.9% | 49.1% | 33.2% | 92% | 45.9%
O=C(Nc1cccc(Cl)c1)Nc1ncc(CCNc2ncnc3ccsc23)s1 | 19.3% | 7.45% (active) | 1.53% (active) | 64.6% | 24.6% | 47.5% | 36% | 38.3% | 9.39% (active) | -16.9% (active) | 0.164% (active) | 12.5% | 62.6% | 11.8% | 17.9% | 80.1% | 11.4%
CO[C@H]1C[C@@H]2CC[C@@H](C)[C@@](O)(O2)C(=O)C(=O)N2CCCC[C@H]2C(=O)O[C@H]([C@H](C)C[C@@H]2CC[C@@H](OCCO)[C@H](OC)C2)CC(=O)[C@H](C)/C=C(\C)[C@@H](O)[C@H](OC)C(=O)[C@H](C)C[C@H](C)\C=C/C=C/C=C/1C | 11.3% | 35.6% | 40.9% | 50.8% | 26.8% | 35% | 16.3% | 63.4% | 57.7% | 7.51% (active) | 42.3% | 56.4% | 53.7% | 35.8% | 64.3% | 66% | 55.3%
Cn1c(Nc2ccc(C(F)(F)F)cc2)nc2cc(Oc3ccnc(-c4ncc(C(F)(F)F)[nH]4)c3)ccc21 | 32.1% | 86.7% | 58.1% | 63.2% | 64.7% | 6.69% (active) | 33.1% | 58.8% | 66.3% | 48.5% | 37.5% | 28.8% | 65.5% | 82.3% | 32.9% | 73% | 58.3%
CNC(=O)c1ccc(Nc2ncc(C(F)(F)F)c(NCc3nccnc3N(C)S(C)(=O)=O)n2)cc1 | -21.3% (active) | -26.7% (active) | -0.118% (active) | 0.954% (active) | 1.68% (active) | -21.1% (active) | 3.11% (active) | 9.41% (active) | 29.8% | -12.4% (active) | -5.77% (active) | 8.89% (active) | -4.11% (active) | 2.04% (active) | 1.19% (active) | 8.5% (active) | 1.91% (active)
Cc1cc2c(F)c(Oc3ncnn4cc(OC[C@@H](C)OC(=O)[C@H](C)N)c(C)c34)ccc2[nH]1 | 18.5% | 47.1% | 61.7% | 25.8% | 65.5% | 73.9% | 20.8% | 81.1% | 90.5% | 70.5% | 80.8% | 28.6% | 20.3% | 39.6% | 19.3% | 37.5% | 35.1%
